Assay outcomes (PubChem)
An excerpt weighted towards active compounds, which were near 7.8% of everything screened.
Vaccinia Venus: vaccinia inhibition (Venus reporter); Vaccinia virus Venus reporter expression, fluorescence; Potency, µM (doses to about 36.5 µM), inactives show at the top dose activity change, negative = inhibition, most hits filed as inhibitors; AID 720580; 0.46% of 330,000 active; calls by dose curve; tested in A549 cells; also: potency is read from the fitted curve at half-maximal effect; nearly all actives have a fitted effect of over 30% in size
Marburg entry inh: blocks Marburg virus binding to or entry into cells; Marburg virus pseudotyped entry inhibition, cell reporter; Potency, µM (titrated, usually from 37.8 µM), for the others: top-dose activity change, negative = inhibition, most hits filed as inhibitors; 1.8% of 300,000 active; calls by dose curve; tested in HEK293 cells; also: potency is read from the fitted curve at half-maximal effect
HCMV inh: inhibitors of human cytomegalovirus | HFF cells, HCMV-luciferase reporter, 72 h; stronger effect = lower value | activity change, negative = inhibition, % at 57.5 µM | 4.5% of 410,000 active | AID 1259415; in the data active = activity change below about -60%; inconclusive = no clear call, values can overlap the other calls; inactive = above about -39%
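Luciferase read-out from HCMV-luciferase-infected HFFs (MOI 1 PFU/cell) 72 h post infection at 37C; compounds added after 16 h cell attachment; activity normalized between buffer-only basal and Salinomycin (10uM) inhibitor controls.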
Lassa entry inh: blocks Lassa virus binding to or entry into cells | Potency, µM (series often up to 37.9 µM), for the others: top-dose activity change, negative = inhibition, actives largely listed as inhibitors | Lassa virus pseudotype entry inhibition, cell reporter | 1.2% of 300,000 active | AID 540256; calls by dose curve; tested in HEK293 cells; also: potency is read from the fitted curve at half-maximal effect; nearly all actives have a fitted effect of over 50% in size
HCV inhibitor: HCV inhibition. Huh7.5.1 HCVcc-Cre infection, luciferase reporter, 44 h. Potency, µM (top dose mostly 41.8 µM), inactives show at the highest dose activity change, negative = inhibition, actives largely listed as inhibitors. 3.4% of 340,000 active; active = well fitted inhibition curve with a large enough effect; inconclusive = small, poorly fitted or top-dose-only effect, or another doubt; inactive = no such curve, though single readings can be large or run the other way; also: potency is read from the fitted curve at half-maximal effect
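Reporter virus HCVcc-Cre (~0.5 moi) infects cells exposed to compound; seeding density 1,000 cells/well with 4 h settling beforehand. Luminescence, 15 sec read, taken 44 h post-infection following a 15 min RT substrate incubation.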
VACV mCherry inh: vaccinia inhibition (mCherry reporter); 0.63% of 310,000 active; AID 720579; Potency, µM (top dose mostly 36.5 µM), for the others: at the top dose activity change, negative = inhibition, most hits filed as inhibitors; Vaccinia virus mCherry reporter infection, fluorescence; calls by dose curve; tested in A549 cells; also: potency is read from the fitted curve at half-maximal effect; nearly all actives have a fitted effect of over 35% in size
Starred values were filed as active, the others as inactive; i = inactive; ? = inconclusive; . = no result shown; ! = repeats disagree; [ ] = remark or other dose. % is scaled to controls: 0 for no effect and ±100 for the full control effect.

SMILES	Vaccinia Venus	Marburg entry inh	HCMV inh	Lassa entry inh	HCV inhibitor	VACV mCherry inh
COC(=O)c1sccc1S(=O)(=O)N(CC(=O)NCc1ccc(F)cc1)c1ccccc1	10%	.	14	-25%[46.1 µM]	.	-2%
Cc1cc(C)n(CCNC(=O)c2cc(COc3ccc(F)cc3Cl)on2)n1	1%	-24%[46.1 µM]	10	-16%	-7%	i
Cc1ccc(O)c(NC(=O)CSc2n[nH]c(-c3ccccc3)n2)c1	.	.	-83*	.	11µM*	.
COCCN=C1NN=C(c2cc(C)n(CC3CCCO3)c2C)CS1 (stereo not drawn)	-2%	5%[46.1 µM]	30	.	-26%	-9%
Cc1ccc(NC(=O)C2CC(=O)N(Cc3ccccc3)C2)cc1S(=O)(=O)N1CCCCCC1 (stereo not drawn)	?	?	-77*	?	8.9µM*	?
COc1ccc(NS(=O)(=O)c2ccc3c(c2)OCCO3)cc1OC	-6%	?	-75*	-14%[46.1 µM]	6.3µM*	-27%
CCOC(=O)CN1C(=O)[C@]2(OC[C@@H]3Cc4ccccc4[C@H]3C=C2C)c2ccccc21	.	-22%[14.2 µM]	.	.	.	.
Cc1ccc2c(CC(=O)OCc3nc(N)nc(Nc4ccccc4C)n3)coc2c1	.	15µM*	-28	-3%	-20%	.
CCCc1ccc(OCc2nc(-c3ccc(NC(=O)c4ccco4)cc3)no2)cc1	?	?	?	10µM*	-12%	?
C/C(=N\NC(=S)NC(C)C)c1ccccc1OC(F)F	-13%	-8%[46.1 µM]	-114*	?	14µM*	-12%
CCCCCCN(C(=O)CCCCCN1C(=O)NC(c2ccc(-c3ccccc3)cc2)C(C(=O)OCc2ccccc2)=C1C)C(C(=O)NCCCC)c1ccc(OCC(=O)OC)c(C(=O)OC)c1 (stereo not drawn)	.	.	-3	.	.	.
COc1cc2c3c(c1)c(C1=NC(=S)NC1=O)c(O)n3C(C)(C)C=C2C	.	-18%	9	1%	4%	.
CC1CCC(C(C)C)C(OC(=O)Cn2c(-c3ccc(Cl)cc3)[n+](C)c3ccccc32)C1 (stereo not drawn)	11%[7.34 µM]	.	-100*	.	?	2%[7.34 µM]
CC[C@]12c3[nH]c4cc(-c5ccco5)ccc4c3CCN1C(=O)[C@@H](CC(=O)NCC13CC4CC(CC(C4)C1)C3)C[C@@H]2C(=O)N1CCN(C(=O)c2ccco2)CC1	?	1%	-32	.	?	7.1µM*
N[C@H](C(=O)O)[C@@H]1CC(Cl)=NO1	?	.	.	.	.	2µM*
CC(=O)Nc1ccc(S(=O)(=O)N2CCN(C(=O)N3CCCC3)CC2)cc1	-19%	4%[46.1 µM]	-21	.	5%	-5%
Cc1ccc(C(C)C)c(OCc2ccc(C(=O)N/N=C/c3ccc(C(=O)O)cc3)cc2)c1	.	.	0	.	-13%	.
Cc1cccc(OCCNc2cc(N3CCOCC3)ccc2[N+](=O)[O-])c1	?	?	2	16%	10µM*	?
COc1ccc(CCC(=O)NCCS(=O)(=O)N2CCN(c3ccccc3F)CC2)cc1	?	8%	-13	-21%[46.1 µM]	-23%	-14%
S=c1[nH]nc(COc2ccccc2)n1/N=C/C(Cl)=C/c1ccccc1	.	2%	12	18µM*	-27%	.
O=C(NC(=S)Nc1ccccc1N1CCCCC1)c1ccco1	0%	0%	-71*	-10%	?	i
Clc1ccc(-c2nnc(Sc3nc4ccccc4o3)c3ccccc23)cc1	?	?	-82*	?	-28%	14µM*
O=C(NC1CCc2ccccc21)C1=CN2CCN(Cc3ccccc3)C(=O)N=C2O1 (stereo not drawn)	.	.	-13	.	.	.
Cn1ccc(C(=O)NCC2CCC3(CCN(Cc4ccc(F)cc4F)CC3)O2)n1 (stereo not drawn)	-11%	.	.	.	.	i
Cc1ccc(Cl)cc1Nc1nn2c(=O)c3ccc(C(=O)NCc4cccs4)cc3nc2s1	?	.	-98*	-27%[46.1 µM]	.	?
SMILES	Vaccinia Venus	Marburg entry inh	HCMV inh	Lassa entry inh	HCV inhibitor	VACV mCherry inh
COc1ccc(C(=O)Nc2sc3c(c2C(=O)O)CC(C)(C)OC3)cc1	-25%	4.5µM*	0	?	-15%	-12%
Cc1ccc(C)c(NC(=O)Nc2cc3c(cc2N2CCCCC2)n(C)c(=O)n3C)c1	-12%[7.34 µM]	?	-17	?	.	-10%[7.34 µM]
CCN1CCN(CCOc2ccccc2-c2ccccc2)CC1	.	.	-7	.	-20%	.
COCCN(C(=O)CSc1nnc2cc(C)c3ccccc3n12)c1c(N)n(Cc2ccccc2)c(=O)[nH]c1=O	3%	?	-94*	?	-23%	-7%
O=C(N/N=C/c1ccsc1)c1ccc2ccccc2n1	-14%	?	-67*	-18%[46.1 µM]	-1%	-4%
CCCn1nc(NC(C)=O)c2cc3cccc(C)c3nc21	.	.	-11	.	11µM*	.
C=Cc1ccc(Cn2c(=O)cc(C)c3c(C)nn(C)c32)cc1	-8%	.	-9	?	.	-17%
COc1cc2nc(N(C)C)nc(N)c2cc1OC	-38%	?	-94*	-15%	?	.
Cc1ccc(NC(=O)C2CCN(S(=O)(=O)c3ccc4[nH]c(=O)ccc4c3)CC2)cc1C	-5%	.	70	6%[46.1 µM]	.	-8%
CC(NC(=O)c1cc(F)ccc1F)c1nnc2n1CCN(Cc1ccccc1O)CC2 (stereo not drawn)	0%	.	.	.	.	-2%
COc1cc2c(cc1OC)C1O[C@](CCCCN3C(=O)c4ccccc4C3=O)(C2)OC2=C1C(=O)CC(C)(C)C2	.	-9%[14.2 µM]	.	.	.	.
Cc1cc(NC(=O)c2cnn3c(C(F)(F)F)cc(-c4ccccc4)nc23)no1	-4%	?	-37	-14%	7.1µM*	-10%
O=C(CSc1nncn2c1cc1sccc12)Nc1ccc(Br)cc1F	-6%	.	?	?	.	-11%
CC1CC(C)(C)N(C(=O)CSc2ccc(-c3ccc(F)cc3)nn2)c2ccccc21 (stereo not drawn)	?	?	-87*	-14%	-3%	-11%
C(=Nc1cccnc1)c1ccnc2ccccc12	-10%	.	.	.	.	-18%
COc1cc2ccccc2cc1C(=O)Nc1ccc(Cc2ccncc2)cc1	.	?	14	?	10µM*	.
CCSc1nnc(-c2ccc(C)cc2)c2ccccc12	?	?	-62*	?	?	?
COc1ccc(-c2c(-c3cc(OC)cc(OC)c3)n(C)c3ccc(-c4cnc(N)nc4)cc23)cc1	?	.	-9	.	-14%	i
O=C(Nc1ccc(-c2noc(CCc3ccccc3)n2)cc1)c1cccnc1	?	?	?	?	11µM*	.
CCCCc1nc(N2CCN(C(=O)c3ccco3)CC2)c(C#N)c2c1CCCC2	.	.	0	.	14µM*	.
COC(=O)c1cc(O)cc(OC)c1Oc1cc(C)cc(O)c1C(=O)O	?	.	-106*	.	14%	?
CC(C)N1CCc2c(sc(NC(=O)c3ccc(S(=O)(=O)N(C)C4CCCCC4)cc3)c2C(N)=O)C1	-20%	.	-11	?	.	-24%
Cc1ccc(CNC(=O)O[C@H]2CC[C@@]34CCCN3C(=O)CCC[C@H]4[C@H]2Cc2ccccc2)o1	.	.	-23	.	.	.
O=S(=O)(c1ccccc1)c1nnn2c1nc(NC1CCN(Cc3ccccc3)CC1)c1cc(Cl)ccc12	.	.	-16	.	?	.
